Measured values taken from paper PMC7862700, “An all-to-all approach to the identification of sequence-specific readers for epigenetic DNA modifications on cytosine”.

Assays:
Test in all cases: DAPPL (digital affinity profiling via proximity ligation, sequencing); 10 mM Tris-HCl pH 7.5, 50 mM NaCl, 1 mM DTT, 4% glycerol, room temperature, 30 min; GST-TFs on glutathione beads, 16-mer random dsDNA library, 0.1% formaldehyde crosslink after washing; high values mean tight binding
Conditions in all cases: protein: recombinant; tags: N-terminal GST; dsDNA, one strand shown
[1] = target: T1, FLI1 (Homo sapiens, UniProt Q01543 1-452)
T1 sequence: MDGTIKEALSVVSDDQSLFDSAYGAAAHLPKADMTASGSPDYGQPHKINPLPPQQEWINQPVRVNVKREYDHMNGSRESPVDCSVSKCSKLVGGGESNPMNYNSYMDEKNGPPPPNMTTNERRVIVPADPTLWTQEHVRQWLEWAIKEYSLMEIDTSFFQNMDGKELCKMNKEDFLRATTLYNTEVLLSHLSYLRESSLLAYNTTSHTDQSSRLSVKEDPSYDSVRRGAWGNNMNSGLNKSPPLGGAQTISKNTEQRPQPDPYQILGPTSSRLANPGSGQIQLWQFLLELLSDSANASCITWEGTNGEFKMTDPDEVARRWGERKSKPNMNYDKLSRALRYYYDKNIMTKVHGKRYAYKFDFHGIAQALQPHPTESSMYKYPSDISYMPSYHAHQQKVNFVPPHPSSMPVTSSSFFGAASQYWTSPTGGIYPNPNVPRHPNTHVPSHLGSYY
Procedure, shortened: (§1)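 Pools of DNA-barcoded human transcription factors, expressed in yeast as GST fusions on glutathione beads and combined with a tag-only sample, were incubated with 200 nmole of a 16-mer random double-stranded DNA library. Incubation took 30 min at room temperature in Tris/NaCl/DTT/glycerol buffer and was followed by washing, 0.1% formaldehyde crosslinking, proximity ligation (BsaI/T4 ligase, 1 h, 37 °C), PCR amplification and sequencing on an Illumina NextSeq500. Binding signal is the ratio of a hexamer's read frequency for a factor to its frequency for the tag-only sample.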

[2] = target: T2, ELK1 (Homo sapiens, UniProt P19419 1-428)
T2 sequence: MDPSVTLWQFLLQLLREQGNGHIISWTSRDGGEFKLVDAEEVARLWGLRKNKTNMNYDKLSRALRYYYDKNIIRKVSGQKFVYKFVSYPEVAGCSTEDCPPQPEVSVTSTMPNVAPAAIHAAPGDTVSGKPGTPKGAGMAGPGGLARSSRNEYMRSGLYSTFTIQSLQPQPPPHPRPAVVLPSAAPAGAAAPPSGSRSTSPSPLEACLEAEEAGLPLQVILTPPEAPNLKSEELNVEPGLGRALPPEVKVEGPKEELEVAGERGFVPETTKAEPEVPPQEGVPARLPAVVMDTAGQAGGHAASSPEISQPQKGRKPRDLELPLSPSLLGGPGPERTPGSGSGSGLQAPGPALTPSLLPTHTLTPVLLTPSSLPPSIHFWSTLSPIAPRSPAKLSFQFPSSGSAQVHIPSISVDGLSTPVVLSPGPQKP
Procedure, shortened: as §1

[3] = target: T3, GABPA (Homo sapiens, UniProt Q06546 1-454)
T3 sequence: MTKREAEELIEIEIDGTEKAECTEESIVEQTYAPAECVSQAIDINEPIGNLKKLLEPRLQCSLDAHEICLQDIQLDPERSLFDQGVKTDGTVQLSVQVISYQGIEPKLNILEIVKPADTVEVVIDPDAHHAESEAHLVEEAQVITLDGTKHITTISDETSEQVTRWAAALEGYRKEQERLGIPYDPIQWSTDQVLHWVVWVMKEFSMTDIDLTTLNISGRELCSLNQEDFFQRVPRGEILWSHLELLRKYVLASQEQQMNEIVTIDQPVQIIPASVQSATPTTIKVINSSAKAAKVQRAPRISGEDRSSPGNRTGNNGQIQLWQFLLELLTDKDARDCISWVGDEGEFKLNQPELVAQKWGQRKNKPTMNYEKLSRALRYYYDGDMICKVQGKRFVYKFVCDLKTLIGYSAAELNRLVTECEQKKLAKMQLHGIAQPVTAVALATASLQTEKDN
Procedure, shortened: as §1

[4] = target: T4, ERG (Homo sapiens, UniProt P11308 1-479)
T4 sequence: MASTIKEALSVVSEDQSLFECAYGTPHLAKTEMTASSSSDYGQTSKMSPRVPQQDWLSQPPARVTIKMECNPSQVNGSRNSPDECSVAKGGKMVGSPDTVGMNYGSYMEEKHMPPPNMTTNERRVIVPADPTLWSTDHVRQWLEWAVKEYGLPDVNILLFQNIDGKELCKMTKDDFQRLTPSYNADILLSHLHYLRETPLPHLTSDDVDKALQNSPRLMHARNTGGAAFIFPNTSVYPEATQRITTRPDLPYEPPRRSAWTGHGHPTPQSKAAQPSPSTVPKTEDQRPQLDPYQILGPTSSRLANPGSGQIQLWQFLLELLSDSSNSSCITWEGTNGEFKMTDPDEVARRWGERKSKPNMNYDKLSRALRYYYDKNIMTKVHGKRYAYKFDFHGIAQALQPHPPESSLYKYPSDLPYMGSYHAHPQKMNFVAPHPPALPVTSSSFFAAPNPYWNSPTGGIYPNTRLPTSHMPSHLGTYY
Procedure, shortened: as §1

[5] = target: ELF1 (Homo sapiens, UniProt P32519 1-619)
Procedure, shortened: as §1

[6] = target: T5, EHF (Homo sapiens, UniProt Q9NZC4 1-300)
T5 sequence: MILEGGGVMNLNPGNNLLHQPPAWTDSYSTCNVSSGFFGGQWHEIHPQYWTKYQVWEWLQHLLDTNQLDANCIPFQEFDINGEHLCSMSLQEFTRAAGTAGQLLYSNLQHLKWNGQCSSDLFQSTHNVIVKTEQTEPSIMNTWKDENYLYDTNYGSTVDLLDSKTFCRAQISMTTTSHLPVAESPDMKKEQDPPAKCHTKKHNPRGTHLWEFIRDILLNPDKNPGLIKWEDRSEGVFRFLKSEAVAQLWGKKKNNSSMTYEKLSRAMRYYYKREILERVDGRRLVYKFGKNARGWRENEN
Procedure, shortened: as §1

[7] = target: SPI1 (Homo sapiens, UniProt P17947 1-270)
Procedure, shortened: as §1

[8] = target: SPIB (Homo sapiens, UniProt Q01892 1-262)
Procedure, shortened: as §1

[9] = target: T6, ELK3 (Homo sapiens, UniProt P41970 1-407)
T6 sequence: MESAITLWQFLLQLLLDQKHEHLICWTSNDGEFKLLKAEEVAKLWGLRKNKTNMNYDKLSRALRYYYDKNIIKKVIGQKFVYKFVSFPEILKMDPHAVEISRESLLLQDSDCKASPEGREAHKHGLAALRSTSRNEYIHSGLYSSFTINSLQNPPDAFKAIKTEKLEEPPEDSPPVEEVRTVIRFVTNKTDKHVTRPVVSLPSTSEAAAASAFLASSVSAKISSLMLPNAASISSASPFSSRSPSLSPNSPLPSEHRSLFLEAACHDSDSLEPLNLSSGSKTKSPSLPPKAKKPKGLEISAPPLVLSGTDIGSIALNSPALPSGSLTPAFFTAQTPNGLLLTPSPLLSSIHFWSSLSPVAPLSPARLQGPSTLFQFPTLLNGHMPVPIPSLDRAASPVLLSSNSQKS
Procedure, shortened: as §1

Chain of ELF1 (P32519 whole entry): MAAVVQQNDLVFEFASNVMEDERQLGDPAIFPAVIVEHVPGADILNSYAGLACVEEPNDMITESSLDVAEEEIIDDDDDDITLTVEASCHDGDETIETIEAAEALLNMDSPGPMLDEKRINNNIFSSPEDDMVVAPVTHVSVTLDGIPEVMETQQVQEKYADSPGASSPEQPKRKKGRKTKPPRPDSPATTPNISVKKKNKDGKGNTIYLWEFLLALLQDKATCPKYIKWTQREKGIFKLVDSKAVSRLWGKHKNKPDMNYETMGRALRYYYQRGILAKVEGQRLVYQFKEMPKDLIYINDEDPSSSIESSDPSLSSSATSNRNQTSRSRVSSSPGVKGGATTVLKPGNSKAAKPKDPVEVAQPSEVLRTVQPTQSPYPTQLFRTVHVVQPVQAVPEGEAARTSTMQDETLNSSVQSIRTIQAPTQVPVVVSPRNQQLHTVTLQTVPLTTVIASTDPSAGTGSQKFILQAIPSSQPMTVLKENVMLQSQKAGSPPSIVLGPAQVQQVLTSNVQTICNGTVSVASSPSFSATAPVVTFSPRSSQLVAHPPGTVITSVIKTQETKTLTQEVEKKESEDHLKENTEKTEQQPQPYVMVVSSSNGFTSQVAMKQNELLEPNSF
Chain of SPIB (Q01892 whole entry): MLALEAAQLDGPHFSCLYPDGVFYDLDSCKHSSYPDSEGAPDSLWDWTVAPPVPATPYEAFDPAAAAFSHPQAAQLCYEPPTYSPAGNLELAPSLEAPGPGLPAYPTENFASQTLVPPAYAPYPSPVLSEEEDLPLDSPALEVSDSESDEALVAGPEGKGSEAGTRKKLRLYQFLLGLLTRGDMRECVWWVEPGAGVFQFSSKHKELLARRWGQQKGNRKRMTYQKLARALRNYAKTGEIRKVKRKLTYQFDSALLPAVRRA

TACCAC
binding signal [1]: 1.2 fold enrichment (6-mer frequency, TF over GST control)
binding signal [2]: 1.32 fold enrichment (6-mer frequency, TF over GST control)
binding signal [3]: 1.18 fold enrichment (6-mer frequency, TF over GST control)
binding signal [4]: 1.17 fold enrichment (6-mer frequency, TF over GST control)
binding signal [5]: 1.32 fold enrichment (6-mer frequency, TF over GST control)
binding signal [6]: 1.23 fold enrichment (6-mer frequency, TF over GST control)
binding signal [7]: 1.24 fold enrichment (6-mer frequency, TF over GST control)
binding signal [8]: 1.26 fold enrichment (6-mer frequency, TF over GST control)
binding signal [9]: 1.14 fold enrichment (6-mer frequency, TF over GST control)
